Test results: PubChem BioAssay AID488862 (Broad Institute, 2010)
In all, about 340,000 compounds went through this assay and about 1,200 (0.35%) were called active. The list comes from a sample in which actives are over-represented; it also holds similar structures and randomly drawn compounds. A number with no mark means an inactive call. Rule as the data show it: active = inhibition above about 52%; inactive = the rest.

Experiment: suppresses PrP 5' UTR mRNA reporter expression (AID 488862); also: 0 = median of the neutral control wells
Conditions: cell-based PrP 5' UTR mRNA reporter, plate reader; active compounds read high; concentration not given here

Structure (SMILES) | inhibition
CC(=O)Nc1ccc(C(=O)OCC(=O)Nc2ccc([N+](=O)[O-])cc2C(F)(F)F)cc1 | -18.6%
O=C(CSC1c2ccccc2-c2ccccc21)N/N=C/c1ccccc1 | 9.76%
CC(C)(C)c1ccc(/C=C2\SC(=O)N=C2N)cc1 | 36.2%
Nc1ccc([N+](=O)[O-])cc1 | 3.7%
O=C1Nc2cc(C(=O)N3CCN(c4ccc(F)cc4)CC3)ccc2NC1CSCc1cccc(F)c1 (stereo not given) | -17.6%
O=S(=O)(c1ccc(Br)cc1)c1nc(-c2ccccc2)oc1N1CCOCC1 | -6.56%
COC(=O)c1cc(S(=O)(=O)NC2CCN(Cc3ccccc3)CC2)cn1C | -8.61%
O=C(CCn1c(=O)oc2ccccc21)Nc1ccon1 | -14.3%
CCOc1ccc(CN(Cc2ccco2)C(c2cccs2)c2nnnn2C(C)(C)C)cc1 (stereo not given) | -13.3%
COc1ccc(C(=O)OCC(=O)c2cc(C)n(CC3CCCO3)c2C)cc1[N+](=O)[O-] (stereo not given) | -11.7%
COC(=O)C1C(=O)c2c([nH]c(C(=O)OCCSC)c2C)CC1C (stereo not given) | -51.7%
O=C(COC(=O)C1CCCCC1)Nc1ccc([N+](=O)[O-])cc1 | 5.99%
COc1ccc(Nc2ncnc3ccc(Br)cc23)c(OC)c1 | 72.3% (active)
O=C1/C(=C/c2ccc(F)cc2)SC(=S)N1CCCC(=O)N1CCCCC1CCO (stereo not given) | -14.7%
C=CCOc1ccc(/C=C2\SC(=S)N(CCC(=O)O)C2=O)cc1 | 79.7% (active)
Cc1cc(NC(=O)CCC(=O)N(CC(=O)NC2CCCC2)c2ccc(F)cc2)no1 | -5.73%
Cc1ccc(C)c(NC(=O)COC(=O)c2nn(C)c(=O)c3ccccc23)c1 | -7.85%
CC1CCCCN1CCCNc1ccc(C(CC(N)=O)NC(=O)c2ccccc2)cc1[N+](=O)[O-] (stereo not given) | -27.6%
Cc1ccc2nc(-c3ccc(Br)cc3)cn2c1 | 71% (active)
CC(=NCc1ccc2c(c1)OCO2)C1=C(O)c2ccccc2C1=O | 1.49%
CCOC(=O)c1c(C)n(C)c2ccc(OC)c(NC(=O)CN3CCC4(CC3)OCCO4)c12 | -19%
C=C(C)CSc1nc(N)c2c3c(sc2n1)CCC3 | -92.1%
Cc1ccc(C(=O)Nc2nc3ccc(Cl)cc3s2)o1 | -73.3%
CC(C)c1ccc(/C=C/C(=O)NCCCN2CCOCC2)cc1 | -9.62%

Structure (SMILES) | inhibition
O=C(C1=C[C@H](c2coc3ccccc3c2=O)C[C@H](OCc2ccc(CO)cc2)O1)N1CCN(Cc2ccccc2)CC1 | 81.9% (active)
CSc1nnc2ccc(-c3ccc(C)cc3)nn12 | 0.671%
Cc1ccc(S(=O)(=O)N(C)CC(=O)N2CCc3ccccc32)cc1 | -9.45%
CSc1nc(N(C)NC(=O)c2cccc(C)c2)c2ccccc2n1 | 30.9%
CC(C)(C)C1CCc2c(sc3nc(SCC(N)=O)nc(N)c23)C1 (stereo not given) | 67.4% (active)
CCCS(=O)(=O)N1CCN(C(=O)c2cccs2)CC1 | -11%
O=C(c1ccc(Cl)nc1)N1CCN(S(=O)(=O)c2ccc3c(c2)OCCO3)CC1 | -18.9%
Cc1ccc(C(=O)N/C(=C\c2ccc(F)cc2)C(=O)NCCN2CCOCC2)cc1 | -18.5%
COC(=O)N1CN(C(=O)OC)CN(C(=O)OC)C1 | -16.8%
CC1=NCCN1S(=O)(=O)c1cccc([N+](=O)[O-])c1 | -44.4%
COc1cc(OC)cc(C(=O)N[C@H](C(=O)NNC(=O)c2ccc(Br)cc2)C(C)C)c1 | -12.3%
Cc1nc(N=C(N)N)nc2c(C)cccc12 | -22.8%
COc1ccc(C(=O)N[C@H](C(=O)NCc2ccccc2)C(C)C)cc1 | -2.13%
CC(C)CC(CC(C)C)=NNC(=O)c1ccc(CSc2nncn2C)cc1 | -20.2%
COc1ccccc1N1CCN(C(=O)c2cc(=O)c3cc(C)cc(C)c3o2)CC1 | 72.6% (active)
CC(C)(C)c1nc2ccccc2c(=O)n1N1C(=O)c2ccccc2C1=O | -7.16%
CSc1nc(-c2ccccc2)nc(C(Cl)Cl)n1 | 86.3% (active)
O=C(CSc1ncnc2sccc12)NC1CCS(=O)(=O)C1 (stereo not given) | -11.1%
COc1ccc(S(=O)(=O)Nc2ccc3oc(C)c(C(C)=O)c3c2)cc1 | -20.1%
CCCOc1ccccc1C1CC(=O)Nc2cc3c(cc21)OCO3 (stereo not given) | -21.5%
CC1(C)C[C@H]2C3=CCC4[C@@]5(C)CC[C@H](O)[C@](C)(CO)C5CC[C@@]4(C)[C@]3(C)C[C@@H](O)[C@@]2(CO)[C@@H](O)[C@@H]1O (stereo not given in full) | -7.8%
O=C(NC(=S)Nc1ccc(Cl)cc1Cl)C1CC1 | -42.6%
O=C1/C(=C\c2ccc([N+](=O)[O-])cc2)CS(=O)(=O)C/C1=C/c1ccc([N+](=O)[O-])cc1 | 71.1% (active)
O=C(COC(=O)c1ncc(Cl)c(Cl)c1Cl)NCc1cccs1 | -15.5%

Structure (SMILES) | inhibition
CCn1c(=O)c(=O)[nH]c2c(=O)oc3ccc(S(=O)(=O)Nc4ccc(OC)cc4)cc3c21 | 69% (active)
C/C(=N\Nc1nncc2ccccc12)c1ccc(Cl)c([N+](=O)[O-])c1 | -45.7%
COC1C(O)C(C)OC(OC2CCC3(C=O)C(CCC4C3CCC3(C)C(C5=CC(=O)OC5)CCC43O)C2)C1O (stereo not given) | 89.8% (active)
Brc1ccc2ncnc(NCc3cccnc3)c2c1 | 12.1%
COc1ccc(OC)c(S(=O)(=O)Nc2cccc(-c3ccc4nncn4n3)c2)c1 | -13.4%
COc1ccc(OC)c(Cc2nnc(CCC(=O)NC3CCCC3)o2)c1 | 0.259%
COc1ccc(OC)c(Cc2cnc3nc(N)nc(N)c3c2C)c1 | 65.3% (active)
Cc1cccc([C@H]2[C@@H]3C=CC[C@@H](C)[C@@H]3C(=O)N2Cc2ccccc2)c1 | -11.5%
COc1ccc(CCNC(=O)C2CCCN2C(=O)Nc2ccccc2)cc1OC (stereo not given) | -48%
Cc1cc(C(=O)CCC(=O)NNC(=O)c2ccccc2O)c(C)s1 | 4.28%
O=C(O)CCCCCNc1ncnc2ccc(Br)cc12 | 6.38%
NC(=O)CC(NC(=O)Cc1ccc(Br)cc1)c1ccc(NC2CC3CCC2C3)c([N+](=O)[O-])c1 (stereo not given) | -22.9%
Cc1nc2nc(COc3ccccc3)[nH]n2c(=O)c1Cc1ccccc1 | -6.88%
CC(=O)Nc1ccc(NC(=O)CSc2nnc(COc3ccccc3C)n2CC2CCCO2)cc1 (stereo not given) | -3.51%
CCCCn1c(N)c(N(CC(C)C)C(=O)c2cnc(C)cn2)c(=O)[nH]c1=O | -37.8%
CCN1CCN(c2nc(Nc3cc(OC)ccc3OC)nc(Nc3cc(OC)ccc3OC)n2)CC1 | -23.7%
C/C(=N/NC(=O)CN1CCN(S(=O)(=O)c2ccc(Br)cc2)CC1)c1ccncc1 | -9.51%
O=C(C1=C[C@H](c2ccc(C(F)(F)F)cc2)C[C@H](OCc2ccc(CO)cc2)O1)N1CCN(Cc2ccccc2)CC1 | -14.3%
Oc1ccccc1N1CCN(C(=S)NCc2ccccc2)CC1 | -14.6%
COc1ccc(C(=O)Nc2cccc(NC(=O)c3ccc(OC)cc3OC)n2)c(OC)c1 | -7.03%
CC(C)(C)C1CCC(C(=O)Nc2cccnc2)CC1 (stereo not given) | -7.89%
O=C(O)c1cccnc1NC1CCCC1 | -17.1%
Cn1c(Nc2ccccc2)cc(=O)n(C)c1=O | -38.1%
CN(c1ccc2nc3ccccc3c(=O)n2n1)C1CCCCC1 | 78.1% (active)

Structure (SMILES) | inhibition
COCC(C)n1c(C)cc(C(=O)CSc2cc(C)c3ccccc3n2)c1C (stereo not given) | -11.2%
CCCOC(=O)c1[nH]c2c(c1C)C(=O)CC(c1cccs1)C2 (stereo not given) | 60.4% (active)
COC(=O)Cc1[nH]n(-c2nc3ccccc3s2)c(=O)c1C(C)=Nc1ccc(OC)cc1 | 80.1% (active)
O=C(COc1cc(Cl)c(Cl)cc1Cl)NCCc1ccccn1 | -11.6%
COc1ccccc1Nc1nnc(SC(C)C(=O)NC2CC2)s1 (stereo not given) | 2.27%
COc1ccc(C(=O)/C=C/Nc2ccccn2)cc1 | 66% (active)
CCn1c(SCC(=O)NC2CC2)nnc1-c1ccccc1OC | 3.39%
Nc1ccc(OCC(O)C[n+]2ccc(CCS(=O)(=O)[O-])cc2)cc1 (stereo not given) | 78.9% (active)
CCOc1cc(NC(=O)CCl)c(OCC)cc1NC(C)=O | -34.2%
CCOC(=O)c1c(/N=C/c2cc(C)ccc2O)sc2c1CCC2 | -12.5%
Clc1ccc2nc3c(c(-c4ccccc4)c2c1)CNCC3 | -16%
C[C@]12CCC3C(CC[C@H]4[C@H](O)[C@H](O)CC[C@]34C)C1CCC2=O (stereo not given in full) | -23.5%
CC1=C(C)CC(C(=O)NNC(=O)c2ccccc2O)C(C(=O)O)C1 (stereo not given) | -11.4%
CCOc1ccc(Br)cc1S(=O)(=O)Nc1ccc(S(=O)(=O)Nc2cc(C)on2)cc1 | -17.7%
CCCCSCCCNC(=O)C1CCC(CNS(=O)(=O)c2ccc(NC(C)=O)cc2)CC1 (stereo not given) | -21.5%
O=C(Nc1ccc2c(c1)OCO2)C1CC1(Cl)Cl (stereo not given) | -8.25%
CCOc1ccc(N/C=C/C(=O)c2cc(OC)c(OC)c(OC)c2)cc1 | -105%
CCOc1ccc(NC(=O)CCS(=O)(=O)c2cccc3nsnc23)cc1 | -15.9%
CCOc1cc(NS(=O)(=O)c2ccc(OC)cc2)c(OCC)cc1NC(C)=O | 64.1% (active)
CCC(C)(O)C(=O)OC1C(=O)OC2CC3C(C)=CC(=O)C(O)C3(C)C3C4(O)OCC23C1C(C)C4O (stereo not given) | 78.9% (active)
COc1ccc(CCC(=O)Nc2ccc(Cl)c(S(=O)(=O)N3CCOCC3)c2)cc1OC | -6.15%
N#C/C=C\Oc1ccc(Cl)cc1N | -13%
CCOCCN(C=O)c1cccc(OC)c1 | -5.07%
